# Test results as given in PubChem BioAssay AID1566 (Sanford-Burnham Center for Chemical Genomics, 2009).
# Out of some 290,000 compounds screened, about 1,800 (0.62%) were called active. Cut-off read from the data, not from the text of the source: active = inhibition above about 50%; inactive = the rest. Only a selection was taken, and actives are over-represented in it overall.
# Test: inhibition of NOD2-driven NF-kB reporter – cell-based, luminescence, uHTS, HEK293 (AID 1566)
# Details: HEK293 NOD2/NF-kB luciferase reporter, at 4 µM, hits give high values
row,Structure (SMILES),inhibition
1,COc1cc(/C=C2\SC(=O)N(CC(=O)Nc3cccc(C)c3)C2=O)cc([N+](=O)[O-])c1O,1.5% (inactive)
2,O=C(O)c1ccccc1C(=O)c1ccc(-c2ccccc2)cc1,64.3% (active)
3,COc1ccc(Br)cc1/C=N/NC(=O)c1ccc(COc2ccc3c(c2)CCC3)o1,-48.8% (inactive)
4,COc1ccc(/C=C(\NC(=O)c2ccc(OC)cc2)C(=O)N2CCCCC2)cc1,-9.7% (inactive)
5,Cc1ccc(NC(=O)c2cc(C)n(-c3cccc(C)c3)c2C)cc1,-26.4% (inactive)
6,CCOc1ccc(C(=O)N/N=C(\c2ccccc2)c2ccccn2)cc1,-82% (inactive)
7,Cc1nn(-c2ccccc2)c(Cl)c1/C=N/NC(=O)OC(C)(C)C,-73.9% (inactive)
8,COc1cc(/C=C2\C(=N)N3N=C(S(C)(=O)=O)SC3=NC2=O)cc(OC)c1OCCOc1cccc(C)c1,25.9% (inactive)
9,COc1ccc(CC(=O)Nc2nc(-c3ccc(F)c(F)c3)cs2)cc1,15.8% (inactive)
10,CC1=CC(=C2C(=O)c3ccccc3C2=O)C=C(C)N1C,-61.9% (inactive)
11,Cc1cc(C(=O)NCC2COc3ccccc3O2)c2ccccc2n1 (configuration not stated),17.7% (inactive)
12,O=C(/C=C/c1cn(-c2ccccc2)nc1-c1cccnc1)N1CCCC1,50.2% (active)
13,COc1cc(NC(=O)COc2ccc(Cl)cc2)ccc1-c1cc2ccccc2oc1=O,16.1% (inactive)
14,Cc1ccc(S(=O)(=O)Nc2ccc(N3CCOCC3)cc2)cc1,0.3% (inactive)
15,CCCN1C=CC(=C2C(=O)c3ccccc3C2=O)C=C1,83.7% (active)
16,CC(C)(C)C1=CC(=O)C(N2CCOCC2)=CC1=O,14.9% (inactive)
17,Cc1nn(-c2ccccc2)c2nc(C(F)(F)F)[nH]c(=O)c12,30.5% (inactive)
18,CNC(=O)C(=O)NCC1OCCN1S(=O)(=O)c1ccc(OC)c(OC)c1 (configuration not stated),-11.3% (inactive)
19,Cc1ccc(/C=N/NC(=O)CSc2nc3ccccc3c(=O)n2-c2ccccc2C)s1,-0.2% (inactive)
20,N#Cc1c(-c2ccccc2)nc(SCc2ccc(Cl)cc2)[nH]c1=O,24.8% (inactive)
21,CN=c1scc(-c2cccs2)n1/N=C/c1ccc(O)c(O)c1O,-25.9% (inactive)
22,CCOC(=O)N1CCN(C(=O)c2ccc(Cn3c(=S)[nH]c4cc(C(=O)OC)ccc4c3=O)cc2)CC1,24.9% (inactive)
23,N#CC1=C(N)Oc2n[nH]c(-c3cccnc3)c2C1c1cc(F)ccc1F (configuration not stated),-1.5% (inactive)
24,COC(=O)C1CCN(C(=O)Cc2ccc(Br)cc2)CC1,-8.4% (inactive)
25,COCc1cc(C)nc(SCC(=O)Nc2cc(C(F)(F)F)ccc2N2CCOCC2)c1C#N,58.6% (active)
26,Cc1ccc(NC(=O)c2cc(C)nc3ccccc23)c(C)c1,1.4% (inactive)
27,Cc1cc(NC(=O)CSc2nc3ccccc3c(=O)n2Cc2ccccc2)no1,9.6% (inactive)
